The record followed here is PubChem BioAssay.

Assay [1] relates to Human papillomavirus type 1a protein E7 (residues 44-93). Put plainly: HPV1a E7 fragment binders on microarrays, primary screen, biochemical, small-molecule microarray, residues 44-93, 635 nm fluorescence (AID 1108).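 Note: E7 fragment applied at 1 µg/mL in TBST for 1 h at 4 C; score combines spot fluorescence with its signal to noise ratio.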 Particulars: small-molecule microarray binding, fluorescence 635 nm; higher = more signal.
A short description of assay [2]: modulators of HCV replicon luciferase signal, primary screen, HCV replication inhibitor project, Huh7 cells, luciferase reporter (AID 1109).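 Note: huh7 hepatoma cells harbouring a luciferase neomycin HCV replicon reporter; luciferase luminescence as measure of HCV replicon replication; test concentration not given here.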 Particulars: 48 h, higher = more signal. (Replicon systems follow genome replication, usually without infectious particles.)
Assay [3] concerns the target Left-right determination factor 2 (Homo sapiens) (UniProt O00292). Description: LEFTY2 binders on small-molecule microarrays, primary screen, biochemical, small-molecule microarray, 635 nm fluorescence scan (AID 1110). The following applies: LEFTY2 binding, higher = more signal.
Assay [4] deals with Calmodulin-1 (Homo sapiens) (UniProt P0DP23). Description: CALM1 binders on microarrays, EGTA buffer, profiling panel, biochemical, small-molecule microarray, Cy5-labelled CALM1 (AID 1111).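 Note: labelled calmodulin applied in Tris saline Tween buffer holding calcium plus EGTA and DTT.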 The following applies: Cy5-CALM1 binding fluorescence, higher = more signal.
Assay [5] has the same target. Put plainly: calcium-bound CALM1 binders on microarrays, profiling panel, artefact control for SMM control-protein annotation, biochemical, small-molecule microarray, Cy5-labelled CALM1, plus calcium (AID 1112).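 Note: score merges spot fluorescence with signal to noise from triplicate slides.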 Particulars: Cy5-CALM1 binding fluorescence, higher = more signal.
Assay [6] is described as follows: small-molecule microarray binders of probe aWnt5a, primary screen, biochemical, biotinylated probe, 635/667 nm fluorescence (AID 1113).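 Note: score merges 667 nm fluorescence intensity with signal-to-noise per printed feature.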 The following applies: higher = more signal.
A short description of assay [7]: small-molecule microarray binders of probe aShh, primary screen, biochemical, biotinylated probe, 635/667 nm fluorescence (AID 1114).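 Note: probe is biotin-labelled aShh protein from a stem cell growth factor screen; measures binding of labelled protein to compounds printed on the slide; score merges feature fluorescence at 667 nm with signal-to-noise.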 Particulars: higher = more signal.
The nature of assay [8]: small-molecule microarray binders of probe aNog, primary screen, biochemical, biotinylated probe, 635/667 nm fluorescence (AID 1115).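 Note: probe is biotinylated aNog protein used at 0.15 µg/mL for 1 h at 4 C; z-score combines 667 nm fluorescence of each spot with its signal to noise.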 Particulars: higher = more signal.
The target in assay [9] is Torsin-1A-interacting protein 1 (Homo sapiens) (UniProt Q5JTV8). Description: LAP1 binders from COS7 cell lysate, primary screen, small-molecule microarray, 635/667 nm fluorescence (AID 1116). Particulars: COS7-hLAP1 lysate binding, 635 nm fluorescence, higher = more signal.
Assay [10] concerns the target Alpha-bungarotoxin (Bungarus multicinctus) (UniProt P60615). Description: alpha-bungarotoxin binders on microarray, profiling panel, artefact control for SMM control protein annotation, biochemical, small-molecule microarray, Alexa647 label, 635/667 nm fluorescence (AID 1117). Particulars: alpha-BTX-A647 binding fluorescence, higher = more signal.
The target of assay [11] is Albumin (Bos taurus) (UniProt P02769). Description: bovine serum albumin binders on microarray, profiling panel, artefact control for SMM control protein annotation, biochemical, small-molecule microarray, Alexa647 label, 635/667 nm fluorescence (AID 1118).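 Note: score merges 667 nm emission intensity and signal-to-noise per printed compound spot.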 Particulars: BSA-A647 binding, fluorescence 635 nm, higher = more signal.
A short description of assay [12]: small-molecule microarray binders of probe aXIP, primary screen, biochemical, NeuroSMM set, 635/667 nm fluorescence (AID 1119).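 Note: probe is the protein aXip251-270 applied at 1 µg/mL to compound-printed slides; binding of probe to printed compounds measured as 667 nm fluorescence plus signal to noise.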 Particulars: higher = more signal, called active from +8 up or from −8 down.
Assay [13] can be described thus: small-molecule binders of probe aNOTCH3, primary screen, biochemical, small-molecule microarray, 635/667 nm fluorescence (AID 1120).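 Note: probe is a biotin-tagged antibody raised against NOTCH3 rather than NOTCH3 protein; score merges spot fluorescence near 667 nm with spot signal to noise.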 The following applies: higher = more signal.
The nature of assay [14]: small-molecule binders of probe aNOTCH2, primary screen, biochemical, small-molecule microarray, 635/667 nm fluorescence (AID 1121).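 Note: score merges feature fluorescence read at 667 nm with its signal to noise.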 Particulars: higher = more signal.
In assay [15] the target is Carbonic anhydrase 2 (Homo sapiens) (UniProt P00918). Put plainly: CAII small-molecule binders, profiling panel, biochemical, small-molecule microarray, Alexa647-labelled CAII (AID 1122). Particulars: CAII-A647 binding fluorescence, higher = more signal.
Assay [16] can be described thus: COS7 lysate on small-molecule microarray, probe aHis, 635 nm (AID 1123).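 Note: z-score combines 667nm fluorescence intensity with signal-to-noise per printed compound spot.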 The following applies: COS7 cell lysate, fluorescence, higher = more signal.
Assay [17] in a line: compound binding in COS7 lysate, probe aLAP1, primary screen, cell lysate, small-molecule microarray (AID 1124).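 Note: lysate comes from COS7 cells expressing LAP1 and is applied at 0.3 µg/mL; score merges spot fluorescence near 667 nm with signal-to-noise over triplicate slides.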 The following applies: probe aLAP1, fluorescence, higher = more signal.
For assay [18], the system named is Sam68 (KHDRBS1). Put plainly: Sam68 small-molecule binders, primary screen, biochemical, small-molecule microarray, 635 nm fluorescence (AID 1125).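 Note: score merges 667 nm channel intensity with signal to noise over triplicate slides.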 The following applies: small-molecule microarray binding, higher = more signal.
For assay [19], the system named is Chordin-like protein 2 (CHRDL2). Description: CHRDL2 small-molecule binders, primary screen, biochemical, small-molecule microarray, 635 nm fluorescence (AID 1126).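 Note: printed compound slides probed with Chrdl2 protein at 4 µg/mL for 1 h at 4 C; score merges 667 nm emission intensity with signal to noise over three replicate slides.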 The following applies: small-molecule microarray binding, fluorescence 635 nm; higher = more signal.
Assay [20] has as its target Concanavalin-A (Canavalia ensiformis) (UniProt P02866). Put plainly: ConA small-molecule binders, primary screen, artefact control for SMM control protein annotation, biochemical, small-molecule microarray, Alexa647 label, 635 nm (AID 1127).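 Note: z combines 667 nm emission intensity with signal-to-noise across three replicate slides.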 The following applies: ConA-A647 binding fluorescence, higher = more signal.

Active and inactive are the calls of the source.

Sequence of Concanavalin-A (Canavalia ensiformis) (P02866 whole entry, looked up): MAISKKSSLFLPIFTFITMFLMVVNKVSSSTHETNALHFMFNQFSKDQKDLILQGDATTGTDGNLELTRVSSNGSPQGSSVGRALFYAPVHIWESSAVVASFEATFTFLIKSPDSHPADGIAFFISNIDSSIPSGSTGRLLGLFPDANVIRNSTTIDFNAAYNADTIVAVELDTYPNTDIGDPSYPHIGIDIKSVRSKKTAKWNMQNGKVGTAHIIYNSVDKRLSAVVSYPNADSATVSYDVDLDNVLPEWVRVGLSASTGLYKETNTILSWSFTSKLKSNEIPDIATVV
Sequence of Albumin (Bos taurus) (P02769 whole entry, looked up): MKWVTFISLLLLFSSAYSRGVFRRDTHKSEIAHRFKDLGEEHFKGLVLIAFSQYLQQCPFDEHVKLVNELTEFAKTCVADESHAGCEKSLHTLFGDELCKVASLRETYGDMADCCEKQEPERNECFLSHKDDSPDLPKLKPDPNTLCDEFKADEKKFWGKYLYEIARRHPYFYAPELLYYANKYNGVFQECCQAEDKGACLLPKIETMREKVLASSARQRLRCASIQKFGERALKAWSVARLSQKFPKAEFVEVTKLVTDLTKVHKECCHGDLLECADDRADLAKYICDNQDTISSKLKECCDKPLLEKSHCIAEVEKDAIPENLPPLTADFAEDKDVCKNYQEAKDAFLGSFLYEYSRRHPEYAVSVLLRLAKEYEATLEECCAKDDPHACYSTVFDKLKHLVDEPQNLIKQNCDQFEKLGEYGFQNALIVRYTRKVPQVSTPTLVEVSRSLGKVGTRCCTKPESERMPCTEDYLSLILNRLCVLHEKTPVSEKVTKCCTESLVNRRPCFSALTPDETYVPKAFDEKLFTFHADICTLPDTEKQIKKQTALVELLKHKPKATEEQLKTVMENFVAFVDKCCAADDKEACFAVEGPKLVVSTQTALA
Sequence of Torsin-1A-interacting protein 1 (Homo sapiens) (Q5JTV8 whole entry, looked up): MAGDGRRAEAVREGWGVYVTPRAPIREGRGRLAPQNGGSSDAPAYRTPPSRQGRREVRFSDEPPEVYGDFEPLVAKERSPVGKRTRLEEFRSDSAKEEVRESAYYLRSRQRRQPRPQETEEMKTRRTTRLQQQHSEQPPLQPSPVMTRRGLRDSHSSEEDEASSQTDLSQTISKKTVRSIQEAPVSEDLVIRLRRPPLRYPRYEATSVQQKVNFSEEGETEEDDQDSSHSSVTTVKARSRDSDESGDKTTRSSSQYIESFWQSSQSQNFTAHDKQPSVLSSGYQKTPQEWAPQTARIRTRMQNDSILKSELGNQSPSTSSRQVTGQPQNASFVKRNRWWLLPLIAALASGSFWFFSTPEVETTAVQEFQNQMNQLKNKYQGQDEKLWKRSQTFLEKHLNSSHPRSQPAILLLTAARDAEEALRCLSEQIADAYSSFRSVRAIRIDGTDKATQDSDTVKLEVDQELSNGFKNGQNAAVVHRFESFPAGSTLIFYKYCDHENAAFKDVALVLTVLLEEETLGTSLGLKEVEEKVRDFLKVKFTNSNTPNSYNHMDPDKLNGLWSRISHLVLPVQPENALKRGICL
Sequence of Alpha-bungarotoxin (Bungarus multicinctus) (P60615 whole entry, looked up): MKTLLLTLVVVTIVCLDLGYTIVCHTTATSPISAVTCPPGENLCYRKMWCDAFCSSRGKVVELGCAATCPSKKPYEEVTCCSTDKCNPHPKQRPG
Sequence of Left-right determination factor 2 (Homo sapiens) (O00292 whole entry, looked up): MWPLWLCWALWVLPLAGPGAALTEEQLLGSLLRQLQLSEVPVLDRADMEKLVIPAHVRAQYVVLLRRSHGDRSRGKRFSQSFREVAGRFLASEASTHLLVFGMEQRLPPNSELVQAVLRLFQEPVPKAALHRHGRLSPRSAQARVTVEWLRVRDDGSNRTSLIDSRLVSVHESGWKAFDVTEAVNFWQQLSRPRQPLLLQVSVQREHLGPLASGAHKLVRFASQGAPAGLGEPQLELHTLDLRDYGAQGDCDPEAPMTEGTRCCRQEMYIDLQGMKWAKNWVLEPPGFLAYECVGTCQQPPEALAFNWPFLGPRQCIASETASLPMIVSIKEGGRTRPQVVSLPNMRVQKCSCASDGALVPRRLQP

On to `Cc1ccc(S[C@]2(C(=O)NCc3ccccc3)CC(=O)N(Cc3cc(C(F)(F)F)cc(C(F)(F)F)c3)[C@@H]2c2ccc(CO)cc2)cc1`, for which the composite z-score in assay [1] is -0.115; in assay [3], -0.637; in assay [4] it was -0.477; in [5] it was 0.187; in [6], -0.12; in [7], 0.516. Moreover, the composite z-score in assay [8] was 0.0538; in assay [9] it was -0.712; in assay [10], -0.302; in assay [11], 0.737; in assay [13], -0.128; in assay [14] it was -0.208. The composite z-score in assay [15] is 0.433; in assay [16] it was 1.03; in assay [17], 1.28; in assay [18], -1.01; in assay [19], -0.568; in assay [20], -0.856. Besides, the z-score in assay [2] is -0.763. The composite Z-score in assay [12] was 0.3 (inactive).

In the case of `COC(=O)[C@@]1(Cc2ccc(OC)cc2)[C@H]2c3cc(C(=O)N4CCCC4)n(CCN4CCOCC4)c3C[C@H]2CN1C(=O)c1ccccc1`, the composite z-score in [1] was 1.04; in assay [3], 0.285; in [4], 1.55; in assay [5] it was 1.21; in [6] it was 1.19; in assay [7] it was 2.65. Moreover, the composite z-score is 2.75 in assay [8]; 0.934 in assay [9]; 0.609 in assay [10]; 1.06 in assay [11]; 1.72 in assay [13]; 1.05 in assay [14]. For the same compound, the composite z-score in [15] turned out to be 0.87; in assay [16], 3.42; in assay [17], 0.94; in assay [18], 1.29; in assay [19] it was 0.265; in assay [20], 0.991. In addition, the z-score in assay [2] was -0.882. Further, in assay [12], the composite Z-score was 1.42 (inactive).

Regarding `Cc1c(NC(=O)/C(C#N)=C/C=C/c2ccccc2)c(=O)n(-c2ccccc2)n1C`, the composite z-score in [1] is -0.353; in assay [3], 0.277; in assay [4], 0.193; in [5], -0.0357; in [6] it was -0.145; in [7] it was -0.416. Moreover, the composite z-score is -0.49 in assay [8]; -0.296 in assay [9]; 0.754 in assay [10]; 0.566 in assay [11]; 0.0859 in assay [13]; 0.136 in assay [14]. The composite z-score in [15] is 0.682; in [16] it was 0.811; in assay [17], -0.195; in assay [18], -0.144; in assay [19] it was 0.427; in assay [20] it was 0.802. In assay [2], the z-score was -0.683. Further, the composite Z-score in [12] is 0.54 (inactive).

Turning to `O=C(NCc1ccccc1)[C@@H]1c2ccccc2C(=O)N(Cc2cc(F)cc(C(F)(F)F)c2)[C@H]1c1ccc(CO)cc1`, the composite z-score in assay [1] was 1.44; in assay [3], -0.244; in [4] it was -0.174; in assay [5] it was -0.707; in [6], -0.096; in [7], 0.163. Also, the composite z-score was -0.339 in assay [8]; 1.15 in [9]; 0.258 in assay [10]; 0.491 in [11]; -0.0477 in [13]; -0.124 in assay [14]. The composite z-score in assay [15] stood at 0.589; in assay [16] it was 1.67; in assay [17] it was 0.662; in assay [18] it was 1.27; in assay [19], 0.161; in [20] it was 0.769. In addition, the z-score in assay [2] was -0.132. Also, the composite Z-score in assay [12] is 0.318 (inactive).

Turning to `COc1ccc([Si](C)(C)[C@@H]2[C@@H](CCn3cc([C@H](O)c4ccccc4)nn3)O[C@]3(C(=O)N(C)c4ccccc43)[C@H]2C)cc1`, the composite z-score in assay [1] was -0.0859; in assay [3], 0.0661; in assay [4], -0.069; in assay [5], -0.288; in assay [6], -0.197; in assay [7], -0.0769. The composite z-score in [8] was -0.223; in assay [9], -0.173; in assay [10] it was 0.0489; in assay [11], 0.718; in assay [13], -0.175; in [14], -0.19. The composite z-score in assay [15] was 0.494; in [16], 0.613; in assay [17] it was 0.0014; in assay [18] it was 0.302; in [19], -0.13; in assay [20] it was 0.44. The compound further registered a z-score in assay [2] of -2.32. Moreover, the composite Z-score in [12] is 0.19 (inactive).
